# Assay results as given in PubChem BioAssay (NCI).
# Several values for one entry are separate records, joined by “and”; a condition that tells them apart may be missing. Equal entries are not always repeated. Compounds without any hit were thinned out: in the full panel of roughly 83,000, 20% have a hit.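 For each line, cells grew in 96-well plates with the test compound present at a single concentration for 48 hours.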 Activity calls are given as the source filed them. Rule for the calls: active = growth percent below 10; inactive = the rest.
# System: MDA-MB-468 breast
# Test: NCI-60 one-dose screen, 48 h (100 = growth as untreated, 0 = no growth, -100 = all killed)
# Settings: 10 µM unless noted
row,Compound,growth
1,C/C(=N/OC(=O)N(C)C)c1ccc(Cl)cc1Cl,114% (inactive)
2,Cc1ccc(C(=O)NCCCOc2ccc(N)cc2Cl)cc1S(=O)(=O)F,84.6% (inactive)
3,O=C(Nc1ccc(Cl)cc1)Nc1nccs1,16.4% (inactive)
4,CCCCCCCCCCCCCCCCCCOc1ccccc1COP(=O)(O)OOCC[N+](C)(C)C,-40.1% (active)
5,C[C@]12CC[C@@H]3C4=C(CC[C@H]3[C@@H]1CC[C@@H]2O)CC(=O)CC4,101% (inactive)
6,COc1ccccc1[As]=[As]c1ccccc1OC (centres undefined),-94.8% (active)
7,C[C@@H]1CC[C@@H]2[C@@H]1[C@H](OC(=O)/C=C/C1CCCCC1)[C@]1(C3CCCCC3)C[C@@H](OC(=O)CO)[C@@]2(C)O1,59.5% (inactive)
8,O=C(CC1(O)C(=O)N(Cc2ccccc2)c2ccc(Br)cc21)c1ccc(C(=O)NCC2CCC3(CC2)OOC2(CCCCC2)OO3)cc1 (centres undefined),27.9% (inactive)
9,Cc1c(C)c(N)c(C)c(C)c1N,61.7% (inactive)
10,CC[C@H](C)[C@H](NC(=O)c1cccn1C)C(=O)N(C)[C@H](C[C@@H](OC(C)=O)c1nc(C(=O)N[C@@H](Cc2ccccc2)C[C@H](C)C(=O)OC)cs1)C(C)C,25.9% (inactive)
11,CC1=C2[C@H]3OC(=O)[C@@H](C)[C@@H]3CC[C@@]2(C)C=CC1=O,93.4% (inactive)
12,Nc1c(Br)cc2c3c(cccc13)-c1ccccc1-2,3.54% (active)
13,N#CC1(C#N)C(c2ccc(N(CCCl)CCCl)cc2)OC23CCCCC2C1(C#N)C(=N)O3 (centres undefined),56.5% (inactive)
14,CNC(=O)Oc1ccc2c(c1)OCO2,94.6% (inactive)
15,CNc1ccc(C(=O)CC(O)CCC(C)C2OC(=O)CC(O)CC(=O)CC(O)CC(O)CC(O)CC(O)CC3(O)CC(O)C(C(=O)OC)C(CC(O[C@@H]4O[C@H](C)[C@@H](O)[C@H](N)[C@@H]4O)/C=C/C=C/C=C/C=C/C=C/C=C/C=C/C2C)O3)cc1 (some centres undefined),36.5% (inactive)
16,COc1cc(/C=C(/C)[N+](=O)[O-])ccc1O,-85.4% (active) and -90.3% (active)
17,COc1ccc2c(c1)c(C1(O)CC(CSC#N)OC1=O)cn2C(=O)c1ccc(Cl)cc1 (centres undefined),109% (inactive)
18,CCOC(=O)N1CC1,92.5% (inactive)
19,CCN(CC)c1ccc2c(c1)OC(N)=C(C#N)C2c1cc(OC)c2c(c1)OCO2 (centres undefined),-9.24% (active)
20,Brc1ccc2c(c1)c(-c1nc(-c3c[nH]c4ncccc34)cs1)cn2CCN1CCOCC1,34.2% (inactive)

row,Compound,growth
1,COc1ccc(C2=NN(c3ccccc3)C(c3sc(N(CCCl)CCCl)nc3Cl)C2)cc1 (centres undefined),69.3% (inactive)
2,C[C@]12CCc3nc(-c4ccc(O)c(O)c4)sc3C1=CC[C@@H]1[C@@H]2CC[C@]2(C)C(=O)CC[C@@H]12,80.1% (inactive)
3,CC(C)[C@]12O[C@H]1[C@@H]1O[C@]13[C@]1(O[C@H]1C[C@H]1C4=C(CC[C@@]13C)C(=O)OC4)[C@@H]2OC(=O)OC(C)(C)C,-48.4% (active)
4,O=C1C2C(C(=O)[N]1[Hg][c]1cccs1)C1(Cl)C(Cl)=C(Cl)C2(Cl)C1(Cl)Cl (centres undefined),-83.7% (active)
5,C[C@@H]1O[C@@H](O[C@H]2CC[C@@]3(C)[C@H](CCC4[C@@H]3C(O)C[C@]3(C)[C@@H](c5ccc(=O)oc5)CC[C@]43O)C2)[C@H](O)[C@H](O)[C@H]1O (some centres undefined),-59.8% (active)
6,COC12CC3C4=CCOC5CC(=O)N6c7ccccc7C1(CCN2C4)C6C53 (centres undefined),102% (inactive)
7,CC(C)(C)N1CC1C#N (centres undefined),97% (inactive)
8,NC(=O)C(Br)c1ccccc1 (centres undefined),57.5% (inactive)
9,CCC(C)[C@H]1O[C@]2(C=C[C@@H]1C)C[C@@H]1C[C@@H](C/C=C(\C)[C@@H](OC3C[C@H](OC)C(O[C@H]4C[C@H](OC)[C@@H](O)[C@H](C)O4)[C@H](C)O3)[C@@H](C)/C=C/C=C3\CO[C@@H]4[C@H](O)C(C)=C[C@@H](C(=O)O1)[C@]34O)O2 (some centres undefined),-12.7% (active)
10,CC[C@H](C)[C@@H]1OC(=O)C(C)(C)[C@H](O)[C@H](Cc2ccccc2)OC(=O)[C@H](C(C)C)OC(=O)[C@@H](NC(=O)c2cccc(NC=O)c2O)[C@@H](C)OC1=O,9.86% (active)
11,CC(=O)O[C@H]1CC[C@@]2(C)C(=CC[C@H]3[C@@H]4C[C@@H](N5CC5)[C@H](C(C)=O)[C@@]4(C)CC[C@@H]32)C1,79% (inactive)
12,CC[C@H](C)[C@H](NC(=O)Nc1ccccc1)C(=O)N(C)[C@H](C[C@@H](OC(C)=O)c1nc(C(=O)N[C@@H](Cc2ccccc2)C[C@H](C)C(=O)OC)cs1)C(C)C,-1.4% (active)
13,CC(C)OC(=S)[S-].[Au+].c1ccc([PH+](c2ccccc2)c2ccccc2)cc1,-32.3% (active)
14,Cc1cnc(/C=C/C(=O)O)cc1-c1cc2c(cc1C)C(C)(C)CCC2(C)C,95.4% (inactive)
15,CC[C@H](C)[C@H](NC(=O)[C@H]1CCCCN1C)C(=O)N(C)[C@H](CC(=O)c1nc(C(=O)N[C@@H](Cc2ccccc2)C[C@H](C)C(=O)O)cs1)C(C)C,62.3% (inactive)
16,COC(=O)[C@@H](NC(=O)c1cn(CCC2CCCCC2)c2ccccc12)C(C)(C)C,82.3% (inactive)
17,O=NN1CCCc2cccc(O)c21,67.7% (inactive)
18,CCOC(=O)[C@@H](C)C[C@H](Cc1ccccc1)NC(=O)c1nc([C@@H](C[C@H](C(C)C)N(C)C(=O)[C@@H](NC(=O)[C@H]2CCCCN2C)C(C)C)OC(C)=O)sc1CCOCc1ccccc1,-48.6% (active)
19,NC(=S)c1cn(C2OC(CO)C(O)C2O)c2ncnc(N)c12 (centres undefined),-43.2% (active)
